In PubChem BioAssay (EPA / NIEHS):
Results filed as inconclusive are left out. Activity calls are given as the source filed them. Rule for the calls: active = hit-call score of the fitted dose curve at least 0.9, where 1 is the maximum; inconclusive = response in the unintended direction; inactive = score below 0.9.

Tests used:
[1] = biological target: human Caspase 2 (CASP2), CASP2 (gene 835) (UniProt P42575); test: NVS_ENZ_hCASP2: NovaScreen (NVS) Enzymatic Assay for human Caspase 2 (CASP2) (AID 2283135)
Summary of the method: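 Single-point duplicate testing at 25 uM preceded concentration series topping at 50 uM. Activity of the recombinant E. coli-derived protease was followed by fluorescent substrate cleavage 1 h post-dosing, relative to DMSO.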

[2] = biological target: Norway rat Vesicular Monoamine Transporter (VMAT2), neurotransmitter transporter, Slc18a2 (gene 25549) (UniProt Q01827); test: NVS_TR_rVMAT2: NovaScreen (NVS) Transporter Assay for Norway rat Vesicular Monoamine Transporter (VMAT2), neurotransmitter transporter (AID 2283376);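 note: actives lower the bound radioligand signal below the DMSO level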
Summary of the method: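 Binding endpoint from rat forebrain tissue, cell-free; 1 h incubation; filtered radioligand counted; 25 uM duplicate primary then dose series; DMSO negative control.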

[3] = biological target: human Fibroblast Growth Factor Receptor 1 (FGFR1), FGFR1 (gene 2260) (UniProt P11362); test: NVS_ENZ_hFGFR1: NovaScreen (NVS) Enzymatic Assay for human Fibroblast Growth Factor Receptor 1 (FGFR1) (AID 2283159)
Summary of the method: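 Cell-free recombinant kinase with fluorescent substrate, product separated by electrophoretic mobility shift; read 1 hour after dosing, loss of signal relative to DMSO. Initial screen in duplicate at 25 uM, actives followed in concentration series.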

[4] = biological target: human Aurora Kinase A - serine/threonine-protein Kinase 6 (AurA), AURKA (gene 6790) (UniProt O14965); test: NVS_ENZ_hAurA: NovaScreen (NVS) Enzymatic Assay for human Aurora Kinase A - serine/threonine-protein Kinase 6 (AurA) (AID 2283142)
Summary of the method: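 Recombinant human AurA activity read by fluorescence after mobility-shift separation of product from substrate; 1 hour incubation. Chemicals first run in duplicate at 25 uM, then concentration series to 50 uM if over threshold; fitted relative to DMSO.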

[5] = biological target: human Caspase 10 (CASP10), CASP10 (gene 843) (UniProt Q92851); test: NVS_ENZ_hCASP10: NovaScreen (NVS) Enzymatic Assay for human Caspase 10 (CASP10) (AID 2283133)
Summary of the method: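 Fluorescence-intensity enzyme read-out of E. coli-expressed CASP10 activity, 1 h after compound. Single-point duplicates at 25 uM preceded concentration-response testing (top 50 uM) of hits; inhibition expressed as signal loss versus DMSO.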

[6] = biological target: human Mitogen-Activated Protein Kinase 1 (MAPK 1), MAPK1 (gene 5594) (UniProt P28482); test: NVS_ENZ_hMAPK1: NovaScreen (NVS) Enzymatic Assay for human Mitogen-Activated Protein Kinase 1 (MAPK 1) (AID 2283175)
Summary of the method: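 Cell-free recombinant human MAPK1 enzymatic assay, fluorescence/electrophoretic mobility shift read at 1 h; loss of signal vs DMSO. Primary screen in duplicate at 25 uM; actives (e.g. ≥30% inhibition) run as concentration-response up to 50 uM.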

[7] = biological target: human Tyrosine Protein Kinase Receptor Tie-2 (Tie2), TEK (gene 7010) (UniProt Q02763); test: NVS_ENZ_hTie2: NovaScreen (NVS) Enzymatic Assay for human Tyrosine Protein Kinase Receptor Tie-2 (Tie2) (AID 2283225)
Summary of the method: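 Substrate and product were separated by mobility shift and detected by fluorescence after a 1-hour reaction with recombinant Tie2. Chemicals passing a 25 uM single-point screen were titrated to a maximum of 50 uM. Results were normalized to DMSO baseline.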

[8] = biological target: human Ephrin type-A Receptor 2 (EphA2), EPHA2 (gene 1969) (UniProt P29317); test: NVS_ENZ_hEphA2: NovaScreen (NVS) Enzymatic Assay for human Ephrin type-A Receptor 2 (EphA2) (AID 2283155)
Summary of the method: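 Enzyme activity of recombinant EphA2 read by fluorescence after mobility-shift separation, 1 h after dosing. Chemicals first tested at 25 uM (duplicate); those passing threshold run as concentration series, top 50 uM, single replicate, relative to DMSO.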

[9] = tested on: guinea pig Atrionatriuretic Peptide Receptor A (ANPA), gene 100135578; test: NVS_GPCR_gANPA: NovaScreen (NVS) G Protein-Coupled Receptor Assay for guinea pig Atrionatriuretic Peptide Receptor A (ANPA) (AID 2283291)
Summary of the method: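 Displacement of specific radioligand from guinea pig cerebellum membranes was read by scintillation after 1 h. A duplicate single-point screen at 25 uM was followed by a concentration series up to 50 uM, analysed relative to DMSO.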

[10] = biological target: Voltage-dependent N-type calcium channel subunit alpha-1B (Rattus norvegicus) (UniProt Q02294); test: NVS_IC_rCaChN: NovaScreen (NVS) Ion Channel Assay for rat Calcium Channel, Type N (CaChN) (AID 2283317)
[11] = biological target: human Ephrin type-B Receptor 2 (EphB2), EPHB2 (gene 2048) (UniProt P29323); test: NVS_ENZ_hEphB2: NovaScreen (NVS) Enzymatic Assay for human Ephrin type-B Receptor 2 (EphB2) (AID 2283156)
Summary of the method: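 Compounds were first tested in duplicate at 25 uM, with hits rerun singly in concentration series up to 50 uM. Enzyme activity on fluorescent substrate was read at 1 h by mobility-shift separation, scored as signal loss relative to DMSO.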

[12] = biological target: human MET Proto-Oncogene, Receptor Tyrosine Kinase (MET), MET (gene 4233) (UniProt P08581); test: NVS_ENZ_hMet: NovaScreen (NVS) Enzymatic Assay for human MET Proto-Oncogene, Receptor Tyrosine Kinase (MET) (AID 2283180)
Summary of the method: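 Hits from a 25 uM duplicate screen were retested in concentration series up to 50 uM. Enzyme activity was measured by fluorescence after electrophoretic separation of product from substrate, 1 h after compound addition, relative to DMSO.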

PPP2CA (gene 5515) = PPP2CA (gene 5515) (UniProt P67775); test: NVS_ENZ_hPPP2CA: NovaScreen (NVS) Enzymatic Assay for human Protein Phosphatase 2 Aatalytic subunit Alpha (PPP2CA) (AID 2283199)
Summary of the method: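 Cell-free phosphatase activity: fluorescent substrate turnover by recombinant human enzyme, resolved by mobility shift at 1.33 h. Compounds passing the 25 uM duplicate primary screen were rerun in singleton series with a 50 uM top concentration.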

[13] = biological target: human Protein Tyrosine Phosphatase Non-receptor Type 2 (PTPN2), PTPN2 (gene 5771) (UniProt P17706); test: NVS_ENZ_hPTPN2: NovaScreen (NVS) Enzymatic Assay for human Protein Tyrosine Phosphatase Non-receptor Type 2 (PTPN2) (AID 2283207)
Summary of the method: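 Activity measured as fluorescence after mobility-shift separation of substrate and product, 1 h after compound. Duplicate single-point 25 uM primary testing, concentration series for actives; inhibition scored as signal loss relative to DMSO baseline.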

[14] = biological target: rat Oxytocin Receptor (OXT), Oxtr (gene 25342) (UniProt P70536); test: NVS_GPCR_rOXT: NovaScreen (NVS) G Protein-Coupled Receptor Assay for rat Oxytocin Receptor (OXT) (AID 2283330)
Summary of the method: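 Binding to rat uterine membrane receptor was followed by scintillation counting of filter-trapped radioligand after 1 h. A 25 uM duplicate single-point screen preceded concentration series with a top of 50 uM. Signal loss was analysed relative to DMSO.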

[15] = biological target: human p21 Activated Kinase 4 (PAK4), PAK4 (gene 10298) (UniProt O96013); test: NVS_ENZ_hPAK4: NovaScreen (NVS) Enzymatic Assay for human p21 Activated Kinase 4 (PAK4) (AID 2283189)
Summary of the method: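 Extracted PAK4 enzyme activity read by fluorescence with mobility-shift separation 1 h after chemical addition. Duplicate single-concentration screen at 25 uM, DMSO as negative control.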

[16] = biological target: rat Acetylcholinesterase (AChE), Ache (gene 83817) (UniProt P37136); test: NVS_ENZ_rAChE: NovaScreen (NVS) Enzymatic Assay for rat Acetylcholinesterase (AChE) (AID 2283233)
Summary of the method: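 Compounds first screened at 25 uM in duplicate, then those passing threshold tested in concentration series up to 50 uM, against AChE from rat brain membranes. Enzyme activity read by absorbance at 0.33 h; inhibition scored versus DMSO.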

[17] = tested on: rat Monoamine Oxidase, MAO-A, Peripheral (MAOAP), gene 29253; test: NVS_ENZ_rMAOAP: NovaScreen (NVS) Enzymatic Assay for rat Monoamine Oxidase, MAO-A, Peripheral (MAOAP) (AID 2283237)
Summary of the method: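 Scintillation counting tracked MAO-A activity in a cell-free rat liver mitochondrial membrane prep, read 1.17 hours after compound addition. Single-point duplicate testing at 25 uM preceded concentration-response follow-up; activity was fitted relative to DMSO.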

[18] = biological target: rat Monoamine Oxidase, MAO-B, Peripheral (MAOBP), Maob (gene 25750) (UniProt P19643); test: NVS_ENZ_rMAOBP: NovaScreen (NVS) Enzymatic Assay for rat Monoamine Oxidase, MAO-B, Peripheral (MAOBP) (AID 2283242)
[19] = biological target: human Phosphatase and Tensin Homolog (PTEN), PTEN (gene 5728) (UniProt P60484); test: NVS_ENZ_hPTEN: NovaScreen (NVS) Enzymatic Assay for human Phosphatase and Tensin Homolog (PTEN) (AID 2283203)
Summary of the method: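 Loss of fluorescent product signal after mobility-shift separation reports PTEN activity, recombinant human enzyme, 1 h after compound addition. Single 25 uM duplicate screen, then concentration-response on actives; DMSO baseline.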

[20] = biological target: human NIMA (Never In Mitosis Gene A)-Related Kinase 2 (NEK2), NEK2 (gene 4751) (UniProt P51955); test: NVS_ENZ_hNEK2: NovaScreen (NVS) Enzymatic Assay for human NIMA (Never In Mitosis Gene A)-Related Kinase 2 (NEK2) (AID 2283188)
Summary of the method: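 Compounds were first screened in duplicate at 25 uM, with actives followed up in concentration series. Recombinant NEK2 activity, cell-free, was read 1 h after dosing by fluorescence intensity after mobility-shift separation. Signal loss was scored against DMSO.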

Measured: AC50

rat Oxytocin Receptor (OXT), Oxtr (gene 25342), sequence (P70536 whole entry, looked up): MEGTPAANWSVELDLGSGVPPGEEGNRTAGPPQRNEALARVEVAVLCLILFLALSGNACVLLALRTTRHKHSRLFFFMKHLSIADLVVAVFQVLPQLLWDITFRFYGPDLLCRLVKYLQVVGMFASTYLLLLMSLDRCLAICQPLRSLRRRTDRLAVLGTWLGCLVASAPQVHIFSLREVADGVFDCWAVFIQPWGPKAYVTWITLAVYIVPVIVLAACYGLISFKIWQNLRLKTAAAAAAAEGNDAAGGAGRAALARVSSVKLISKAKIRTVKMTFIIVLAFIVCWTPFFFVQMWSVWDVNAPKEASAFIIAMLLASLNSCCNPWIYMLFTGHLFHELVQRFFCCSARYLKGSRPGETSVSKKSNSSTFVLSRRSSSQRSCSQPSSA
human Aurora Kinase A - serine/threonine-protein Kinase 6 (AurA), AURKA (gene 6790), sequence (O14965 whole entry, looked up): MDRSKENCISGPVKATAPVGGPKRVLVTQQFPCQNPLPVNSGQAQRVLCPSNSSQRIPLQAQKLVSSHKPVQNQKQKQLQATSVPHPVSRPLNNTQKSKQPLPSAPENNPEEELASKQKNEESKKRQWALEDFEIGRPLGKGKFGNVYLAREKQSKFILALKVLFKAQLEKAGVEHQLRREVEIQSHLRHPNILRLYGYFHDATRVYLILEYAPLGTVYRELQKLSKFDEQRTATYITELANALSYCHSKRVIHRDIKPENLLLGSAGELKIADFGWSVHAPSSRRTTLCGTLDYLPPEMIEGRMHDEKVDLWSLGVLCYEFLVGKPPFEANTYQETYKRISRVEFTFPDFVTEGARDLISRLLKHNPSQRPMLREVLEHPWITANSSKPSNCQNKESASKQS
human Fibroblast Growth Factor Receptor 1 (FGFR1), FGFR1 (gene 2260), sequence (P11362 whole entry, looked up): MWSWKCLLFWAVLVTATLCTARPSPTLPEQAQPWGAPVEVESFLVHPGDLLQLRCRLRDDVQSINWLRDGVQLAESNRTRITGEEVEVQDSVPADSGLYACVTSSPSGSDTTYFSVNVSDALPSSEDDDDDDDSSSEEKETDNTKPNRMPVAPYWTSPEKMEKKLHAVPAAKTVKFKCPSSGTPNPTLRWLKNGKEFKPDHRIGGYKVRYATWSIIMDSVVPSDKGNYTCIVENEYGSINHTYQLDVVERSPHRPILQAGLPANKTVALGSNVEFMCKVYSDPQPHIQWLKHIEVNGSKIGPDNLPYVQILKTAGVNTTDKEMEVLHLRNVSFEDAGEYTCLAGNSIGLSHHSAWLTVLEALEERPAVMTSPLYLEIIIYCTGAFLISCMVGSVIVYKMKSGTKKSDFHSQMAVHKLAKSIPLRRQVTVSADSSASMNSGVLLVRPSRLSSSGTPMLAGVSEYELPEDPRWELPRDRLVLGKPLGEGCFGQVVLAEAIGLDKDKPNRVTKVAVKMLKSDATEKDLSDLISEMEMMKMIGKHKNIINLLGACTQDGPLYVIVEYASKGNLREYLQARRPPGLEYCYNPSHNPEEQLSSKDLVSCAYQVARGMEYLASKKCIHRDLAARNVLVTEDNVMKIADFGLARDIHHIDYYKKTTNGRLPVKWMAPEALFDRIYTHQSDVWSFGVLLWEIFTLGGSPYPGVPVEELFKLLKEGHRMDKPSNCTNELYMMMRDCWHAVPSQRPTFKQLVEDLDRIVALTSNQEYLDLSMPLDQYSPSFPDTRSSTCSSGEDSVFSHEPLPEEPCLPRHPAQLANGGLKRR
Norway rat Vesicular Monoamine Transporter (VMAT2), neurotransmitter transporter, Slc18a2 (gene 25549), sequence (Q01827 whole entry, looked up): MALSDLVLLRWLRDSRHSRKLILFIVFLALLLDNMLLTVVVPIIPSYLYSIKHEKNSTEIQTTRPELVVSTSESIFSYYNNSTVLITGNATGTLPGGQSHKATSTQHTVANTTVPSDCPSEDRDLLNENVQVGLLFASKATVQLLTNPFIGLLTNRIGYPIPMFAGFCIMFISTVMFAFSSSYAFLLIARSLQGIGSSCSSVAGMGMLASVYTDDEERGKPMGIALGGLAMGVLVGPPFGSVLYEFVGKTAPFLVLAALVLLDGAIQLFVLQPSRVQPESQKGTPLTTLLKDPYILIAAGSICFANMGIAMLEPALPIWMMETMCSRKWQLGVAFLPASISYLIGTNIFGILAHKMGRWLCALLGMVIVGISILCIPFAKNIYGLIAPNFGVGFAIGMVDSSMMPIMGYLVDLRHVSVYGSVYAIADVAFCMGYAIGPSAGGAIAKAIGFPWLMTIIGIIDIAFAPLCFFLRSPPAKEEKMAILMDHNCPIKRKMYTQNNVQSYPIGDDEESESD
human Caspase 2 (CASP2), CASP2 (gene 835), sequence (P42575 whole entry, looked up): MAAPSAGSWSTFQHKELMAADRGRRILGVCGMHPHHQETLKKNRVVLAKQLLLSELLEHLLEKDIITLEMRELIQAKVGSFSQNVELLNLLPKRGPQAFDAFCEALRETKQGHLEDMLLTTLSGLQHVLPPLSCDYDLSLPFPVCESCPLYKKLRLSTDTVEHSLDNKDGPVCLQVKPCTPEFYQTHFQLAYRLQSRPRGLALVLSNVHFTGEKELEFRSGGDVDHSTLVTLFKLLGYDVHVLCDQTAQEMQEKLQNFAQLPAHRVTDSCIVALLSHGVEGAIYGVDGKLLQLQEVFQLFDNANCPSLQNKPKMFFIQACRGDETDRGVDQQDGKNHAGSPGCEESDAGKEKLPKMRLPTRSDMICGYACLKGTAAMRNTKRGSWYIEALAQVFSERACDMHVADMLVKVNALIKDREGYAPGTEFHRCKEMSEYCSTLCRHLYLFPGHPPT
human Tyrosine Protein Kinase Receptor Tie-2 (Tie2), TEK (gene 7010), sequence (Q02763 whole entry, looked up): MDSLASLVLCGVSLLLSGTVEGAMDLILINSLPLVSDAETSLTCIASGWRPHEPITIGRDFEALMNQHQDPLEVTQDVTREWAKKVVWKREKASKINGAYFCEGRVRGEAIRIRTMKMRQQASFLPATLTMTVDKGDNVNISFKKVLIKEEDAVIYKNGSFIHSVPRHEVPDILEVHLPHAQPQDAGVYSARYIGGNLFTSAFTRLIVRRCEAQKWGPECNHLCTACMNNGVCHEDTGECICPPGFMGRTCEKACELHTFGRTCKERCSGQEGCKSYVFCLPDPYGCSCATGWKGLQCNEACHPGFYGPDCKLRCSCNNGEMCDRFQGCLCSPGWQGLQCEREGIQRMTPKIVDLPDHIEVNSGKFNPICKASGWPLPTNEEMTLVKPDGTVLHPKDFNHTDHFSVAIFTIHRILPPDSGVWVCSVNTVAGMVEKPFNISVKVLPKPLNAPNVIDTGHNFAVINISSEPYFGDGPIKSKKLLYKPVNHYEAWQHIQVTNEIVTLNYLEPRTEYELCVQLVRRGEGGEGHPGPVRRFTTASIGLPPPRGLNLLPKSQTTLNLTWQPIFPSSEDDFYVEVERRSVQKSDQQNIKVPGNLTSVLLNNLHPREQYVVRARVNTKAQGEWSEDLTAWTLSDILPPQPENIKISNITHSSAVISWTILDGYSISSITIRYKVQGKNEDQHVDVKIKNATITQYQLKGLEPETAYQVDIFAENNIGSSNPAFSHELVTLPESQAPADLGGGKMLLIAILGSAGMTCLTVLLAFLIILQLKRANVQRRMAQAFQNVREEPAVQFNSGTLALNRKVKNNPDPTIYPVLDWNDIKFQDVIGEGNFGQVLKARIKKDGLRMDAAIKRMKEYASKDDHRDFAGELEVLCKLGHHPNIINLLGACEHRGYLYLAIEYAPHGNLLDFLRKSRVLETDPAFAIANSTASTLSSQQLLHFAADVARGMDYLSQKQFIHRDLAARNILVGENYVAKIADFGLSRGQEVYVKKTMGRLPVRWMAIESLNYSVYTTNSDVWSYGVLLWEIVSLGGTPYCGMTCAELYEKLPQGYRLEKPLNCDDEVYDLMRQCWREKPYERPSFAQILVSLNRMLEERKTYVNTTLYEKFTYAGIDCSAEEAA
human Ephrin type-A Receptor 2 (EphA2), EPHA2 (gene 1969), sequence (P29317 whole entry, looked up): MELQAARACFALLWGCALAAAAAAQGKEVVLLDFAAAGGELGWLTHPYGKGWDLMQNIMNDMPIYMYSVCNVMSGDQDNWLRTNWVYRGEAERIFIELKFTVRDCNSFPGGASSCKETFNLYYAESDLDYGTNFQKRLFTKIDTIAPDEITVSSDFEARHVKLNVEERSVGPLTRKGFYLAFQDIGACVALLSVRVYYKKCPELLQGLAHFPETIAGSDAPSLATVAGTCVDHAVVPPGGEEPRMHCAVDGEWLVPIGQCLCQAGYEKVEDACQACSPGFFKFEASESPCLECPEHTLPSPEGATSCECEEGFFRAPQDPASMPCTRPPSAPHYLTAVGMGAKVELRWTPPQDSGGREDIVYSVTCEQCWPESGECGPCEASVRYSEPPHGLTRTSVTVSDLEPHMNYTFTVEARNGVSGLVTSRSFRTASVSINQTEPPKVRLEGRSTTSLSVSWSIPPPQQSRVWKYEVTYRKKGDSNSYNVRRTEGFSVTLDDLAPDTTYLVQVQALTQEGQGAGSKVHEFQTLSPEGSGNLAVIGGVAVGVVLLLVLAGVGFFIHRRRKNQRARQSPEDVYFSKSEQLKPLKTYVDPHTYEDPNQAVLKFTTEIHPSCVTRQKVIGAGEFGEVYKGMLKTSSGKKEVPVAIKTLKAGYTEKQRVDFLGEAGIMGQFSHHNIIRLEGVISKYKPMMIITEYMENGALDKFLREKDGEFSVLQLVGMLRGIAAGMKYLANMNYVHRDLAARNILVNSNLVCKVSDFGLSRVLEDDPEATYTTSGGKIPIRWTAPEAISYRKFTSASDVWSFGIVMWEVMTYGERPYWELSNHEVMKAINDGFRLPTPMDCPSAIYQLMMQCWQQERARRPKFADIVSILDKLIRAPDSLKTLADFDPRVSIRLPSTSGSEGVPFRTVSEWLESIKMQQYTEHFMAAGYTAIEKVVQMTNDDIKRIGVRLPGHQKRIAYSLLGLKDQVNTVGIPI
PPP2CA (gene 5515), sequence (P67775 whole entry, looked up): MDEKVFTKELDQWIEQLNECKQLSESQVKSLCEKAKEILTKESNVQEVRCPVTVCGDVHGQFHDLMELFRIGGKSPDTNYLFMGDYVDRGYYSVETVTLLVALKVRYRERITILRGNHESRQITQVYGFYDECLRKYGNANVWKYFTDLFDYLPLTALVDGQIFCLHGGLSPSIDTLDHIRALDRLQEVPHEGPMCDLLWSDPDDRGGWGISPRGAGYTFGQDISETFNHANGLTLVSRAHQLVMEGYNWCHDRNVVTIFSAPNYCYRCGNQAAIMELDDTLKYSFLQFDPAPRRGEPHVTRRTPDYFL

CO[C@H]1/C=C/O[C@@]2(C)Oc3c(C)c(O)c4c(O)c(c(/C=N/N5CCN(C)CC5)c(O)c4c3C2=O)NC(=O)/C(C)=C\C=C\[C@H](C)[C@H](O)[C@@H](C)[C@@H](O)[C@@H](C)[C@H](OC(C)=O)[C@@H]1C
inactive: [1] | [2]

Cc1c(-c2cccnc2)c2ccccc2n1CCCCC(=O)O
inactive: [1] | [3]

CC(C)c1ccc(C(=O)N=C(N)N)cc1S(C)(=O)=O
inactive: [4]

C[Si]1(C)O[Si](C)(C)O[Si](C)(C)O[Si](C)(C)O1
inactive: [5] | [6] | [7] | [2]

CC(=O)c1ccccc1
inactive: [1] | [8] | [9]

CN(C)CCCN(C)CCCN(C)C
inactive: [1] | [10]

Cc1ccc(N)cc1O
inactive: [4] | [11] | [3] | [12] | PPP2CA (gene 5515)
active: [8] 18.1 µM

CN(C)c1ccc(Cc2ccc(N(C)C)cc2)cc1
inactive: [4]

CCCC(CCC)C(=O)O
inactive: [1] | [4] | [3] | [12] | [13] | [7]

CCN(CC)C(=O)c1cc(S(=O)(=O)Cc2ccccc2)c(N2CCC(c3ccccc3)CC2)cc1N(CC)CCN(C)C
inactive: [1] | [3] | [12] | [7]
active: [14] 6.13 µM

COC(=O)CC(=O)OC
inactive: [1]

Cc1oc(-c2ccccc2)nc1CCOc1cccc2c1ccn2CCC(=O)O
inactive: [1] | [3] | [10]

O=C(NO)C1(NS(=O)(=O)c2ccc(Oc3ccc(F)cc3)cc2)CCOCC1
inactive: [1] | [4] | [8] | [3] | [12] | [15] | [7] | [2]

COc1ccc2cc(S(=O)(=O)N[C@H](CC(=O)N[C@H](Cc3ccc(CN4[C@H](C)CCC[C@@H]4C)cc3)C(=O)N(C)C(C)C)c3ccc4c(c3)OCO4)ccc2c1
inactive: [1] | [18] | [14]
active: [16] 30.6 µM | [17] 36 µM

NCC1(Cc2noc(=O)[nH]2)CCCCC1
inactive: [1] | [17] | [10] | [14]

O=S1(=O)CCCO1
inactive: [4]

CC[C@H](C)C(=O)O[C@H]1C[C@H](O)C=C2C=C[C@H](C)[C@H](CC[C@@H](O)C[C@@H](O)CC(=O)O)[C@H]21
inactive: [8] | [3] | [19] | [7] | [17] | [14]

Cc1nc(-c2ccccn2)ncc1C(=O)Nn1cc(C)c2cc(F)ccc21
inactive: [4] | [8] | [3] | [6] | [12] | [20] | PPP2CA (gene 5515) | [19] | [7]
